Measurements published in paper PMC11006913.

How the values were obtained:
Experiment in all cases: PBM; 200 nM protein, PBS
Details in all cases: dsDNA, one strand shown
VENTX = target: T1, VENTX (Homo sapiens, UniProt O95231 78-163, R121Q)
T1 sequence: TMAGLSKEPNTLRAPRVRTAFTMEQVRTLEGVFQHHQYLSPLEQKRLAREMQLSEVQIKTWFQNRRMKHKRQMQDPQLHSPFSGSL

HOXA4 [1] = target: HOXA4 (Homo sapiens, UniProt Q00056 201-287, W262R)
HOXA7 [2] = target: HOXA7 (Homo sapiens, UniProt P31268 116-202)
ALX4 [3] = target: ALX4 (Homo sapiens, UniProt Q9H161 200-286)
PRRX1 [4] = target: PRRX1 (Homo sapiens, UniProt P54821 80-166, F113S)
HOXB6 [5] = target: HOXB6 (Homo sapiens, UniProt P17509 132-218, K202E)
ALX4 [6] = target: ALX4 (Homo sapiens, UniProt Q9H161 200-286, Q225E)
HOXA2 = HOXA2 (Homo sapiens, UniProt O43364 129-215, R185T)
ALX1 [7] = target: ALX1 (Homo sapiens, UniProt Q15699 118-204, L144V)
ALX1 [8] = target: ALX1 (Homo sapiens, UniProt Q15699 118-204, L144R)
HOXA4 [9] = target: HOXA4 (Homo sapiens, UniProt Q00056 201-287)
MSX2 = MSX2 (Homo sapiens, UniProt P35548 130-214)
VAX1 [10] = target: VAX1 (Homo sapiens, UniProt Q5SQQ9 86-172, T142I)
HOXA7 [11] = target: HOXA7 (Homo sapiens, UniProt P31268 116-202, W177C)
ALX1 [12] = target: ALX1 (Homo sapiens, UniProt Q15699 118-204)
HOXA4 [13] = target: HOXA4 (Homo sapiens, UniProt Q00056 201-287, W262F)
PRRX1 [14] = target: PRRX1 (Homo sapiens, UniProt P54821 80-166)
VAX1 [15] = target: VAX1 (Homo sapiens, UniProt Q5SQQ9 86-172, K157R)
HOXB6 [16] = target: HOXB6 (Homo sapiens, UniProt P17509 132-218)
Chain of HOXB6 (Homo sapiens, UniProt P17509 132-218) (P17509 132-218): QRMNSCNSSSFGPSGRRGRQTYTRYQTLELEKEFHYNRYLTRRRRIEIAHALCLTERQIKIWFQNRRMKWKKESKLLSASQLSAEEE

Chain of HOXA4 (Homo sapiens, UniProt Q00056 201-287) (Q00056 201-287): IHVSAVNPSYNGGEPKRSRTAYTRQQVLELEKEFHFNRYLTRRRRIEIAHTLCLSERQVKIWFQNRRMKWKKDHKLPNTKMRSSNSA
Chain of HOXA2 (O43364 129-215 R185T): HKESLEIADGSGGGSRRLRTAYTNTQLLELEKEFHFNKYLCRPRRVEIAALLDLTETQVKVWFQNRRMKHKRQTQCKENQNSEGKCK
Chain of ALX1 (Homo sapiens, UniProt Q15699 118-204, L144R) (Q15699 118-204 L144R): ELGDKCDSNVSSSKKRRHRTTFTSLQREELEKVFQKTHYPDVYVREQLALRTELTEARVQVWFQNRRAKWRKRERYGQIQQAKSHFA
Chain of ALX4 (Homo sapiens, UniProt Q9H161 200-286) (Q9H161 200-286): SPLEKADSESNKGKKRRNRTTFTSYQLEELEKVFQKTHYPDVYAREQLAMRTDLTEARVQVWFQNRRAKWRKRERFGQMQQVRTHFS
Chain of PRRX1 (Homo sapiens, UniProt P54821 80-166) (P54821 80-166): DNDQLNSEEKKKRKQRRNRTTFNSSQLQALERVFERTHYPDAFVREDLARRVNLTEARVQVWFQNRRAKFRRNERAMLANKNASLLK
Chain of ALX1 (Homo sapiens, UniProt Q15699 118-204, L144V) (Q15699 118-204 L144V): as the sequence (Q15699 118-204 L144R) above, with R27V counted along it
Chain of PRRX1 (Homo sapiens, UniProt P54821 80-166, F113S) (P54821 80-166 F113S): as the sequence (P54821 80-166) above, with F34S counted along it
Chain of HOXA7 (Homo sapiens, UniProt P31268 116-202, W177C) (P31268 116-202 W177C): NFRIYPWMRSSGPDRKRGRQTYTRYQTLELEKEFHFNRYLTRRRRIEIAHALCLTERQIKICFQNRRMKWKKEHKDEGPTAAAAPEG
Chain of MSX2 (P35548 130-214): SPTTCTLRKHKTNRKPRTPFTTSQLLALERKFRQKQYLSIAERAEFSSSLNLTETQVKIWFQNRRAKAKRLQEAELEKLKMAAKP
Chain of HOXA4 (Homo sapiens, UniProt Q00056 201-287, W262F) (Q00056 201-287 W262F): as the sequence (Q00056 201-287) above, with W62F counted along it
Chain of ALX4 (Homo sapiens, UniProt Q9H161 200-286, Q225E) (Q9H161 200-286 Q225E): as the sequence (Q9H161 200-286) above, with Q26E counted along it
Chain of VAX1 (Homo sapiens, UniProt Q5SQQ9 86-172, K157R) (Q5SQQ9 86-172 K157R): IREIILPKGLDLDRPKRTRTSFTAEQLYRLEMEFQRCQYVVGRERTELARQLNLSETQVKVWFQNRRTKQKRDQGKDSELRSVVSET
Chain of ALX1 (Homo sapiens, UniProt Q15699 118-204) (Q15699 118-204): as the sequence (Q15699 118-204 L144R) above, with R27L counted along it
Chain of HOXA4 (Homo sapiens, UniProt Q00056 201-287, W262R) (Q00056 201-287 W262R): as the sequence (Q00056 201-287) above, with W62R counted along it
Chain of HOXA7 (Homo sapiens, UniProt P31268 116-202) (P31268 116-202): as the sequence (P31268 116-202 W177C) above, with C62W counted along it
Chain of HOXB6 (Homo sapiens, UniProt P17509 132-218, K202E) (P17509 132-218 K202E): as the sequence (P17509 132-218) above, with K71E counted along it
Chain of VAX1 (Homo sapiens, UniProt Q5SQQ9 86-172, T142I) (Q5SQQ9 86-172 T142I): as the sequence (Q5SQQ9 86-172 K157R) above, with T57I, R72K counted along it

Row | Sequence | binding signal (VENTX) | binding signal (HOXA4 [1]) | binding signal (HOXA7 [2]) | binding signal (ALX4 [3]) | binding signal (PRRX1 [4]) | binding signal (HOXB6 [5]) | binding signal (ALX4 [6]) | binding signal (HOXA2) | binding signal (ALX1 [7]) | binding signal (ALX1 [8]) | binding signal (HOXA4 [9]) | binding signal (MSX2) | binding signal (VAX1 [10]) | binding signal (HOXA7 [11]) | binding signal (ALX1 [12]) | binding signal (HOXA4 [13]) | binding signal (PRRX1 [14]) | binding signal (VAX1 [15]) | binding signal (HOXB6 [16])
1 | CTAATTAC | 12.7 upbm affinity estimate (log intensity, higher = more binding, comparable within an allelic series) | 10.8 upbm affinity estimate (log intensity, higher = more binding, comparable within an allelic series) | 11.9 upbm affinity estimate (log intensity, higher = more binding, comparable within an allelic series) | 14.4 upbm affinity estimate (log intensity, higher = more binding, comparable within an allelic series) | 11.5 upbm affinity estimate (log intensity, higher = more binding, comparable within an allelic series) | 10 upbm affinity estimate (log intensity, higher = more binding, comparable within an allelic series) | 13.8 upbm affinity estimate (log intensity, higher = more binding, comparable within an allelic series) | 14.2 upbm affinity estimate (log intensity, higher = more binding, comparable within an allelic series) | 12.2 upbm affinity estimate (log intensity, higher = more binding, comparable within an allelic series) | 11.8 upbm affinity estimate (log intensity, higher = more binding, comparable within an allelic series) | 14.2 upbm affinity estimate (log intensity, higher = more binding, comparable within an allelic series) | 14.1 upbm affinity estimate (log intensity, higher = more binding, comparable within an allelic series) | 14 upbm affinity estimate (log intensity, higher = more binding, comparable within an allelic series) | 8.84 upbm affinity estimate (log intensity, higher = more binding, comparable within an allelic series) | 12.9 upbm affinity estimate (log intensity, higher = more binding, comparable within an allelic series) | 12.5 upbm affinity estimate (log intensity, higher = more binding, comparable within an allelic series) | 13.6 upbm affinity estimate (log intensity, higher = more binding, comparable within an allelic series) | 14.1 upbm affinity estimate (log intensity, higher = more binding, comparable within an allelic series) | 12.3 upbm affinity estimate (log intensity, higher = more binding, comparable within an allelic series)
2 | CCCCGGCG | – | 9.68 upbm affinity estimate (log intensity, higher = more binding, comparable within an allelic series) | – | – | – | 9.01 upbm affinity estimate (log intensity, higher = more binding, comparable within an allelic series) | – | – | – | – | 9.89 upbm affinity estimate (log intensity, higher = more binding, comparable within an allelic series) | – | – | – | – | 9.94 upbm affinity estimate (log intensity, higher = more binding, comparable within an allelic series) | – | – | 9 upbm affinity estimate (log intensity, higher = more binding, comparable within an allelic series)
3 | GTCAATTA | 11.7 upbm affinity estimate (log intensity, higher = more binding, comparable within an allelic series) | 10.5 upbm affinity estimate (log intensity, higher = more binding, comparable within an allelic series) | – | 13.9 upbm affinity estimate (log intensity, higher = more binding, comparable within an allelic series) | 11 upbm affinity estimate (log intensity, higher = more binding, comparable within an allelic series) | 9.73 upbm affinity estimate (log intensity, higher = more binding, comparable within an allelic series) | 13.4 upbm affinity estimate (log intensity, higher = more binding, comparable within an allelic series) | 12.9 upbm affinity estimate (log intensity, higher = more binding, comparable within an allelic series) | 11.8 upbm affinity estimate (log intensity, higher = more binding, comparable within an allelic series) | 11.4 upbm affinity estimate (log intensity, higher = more binding, comparable within an allelic series) | 13.8 upbm affinity estimate (log intensity, higher = more binding, comparable within an allelic series) | 13.8 upbm affinity estimate (log intensity, higher = more binding, comparable within an allelic series) | 13.1 upbm affinity estimate (log intensity, higher = more binding, comparable within an allelic series) | – | 12.4 upbm affinity estimate (log intensity, higher = more binding, comparable within an allelic series) | 11.3 upbm affinity estimate (log intensity, higher = more binding, comparable within an allelic series) | 13.3 upbm affinity estimate (log intensity, higher = more binding, comparable within an allelic series) | 13.2 upbm affinity estimate (log intensity, higher = more binding, comparable within an allelic series) | 11.7 upbm affinity estimate (log intensity, higher = more binding, comparable within an allelic series)
4 | CTAATTGA | 12.1 upbm affinity estimate (log intensity, higher = more binding, comparable within an allelic series) | 10.5 upbm affinity estimate (log intensity, higher = more binding, comparable within an allelic series) | – | 14.1 upbm affinity estimate (log intensity, higher = more binding, comparable within an allelic series) | 11.1 upbm affinity estimate (log intensity, higher = more binding, comparable within an allelic series) | – | 13.5 upbm affinity estimate (log intensity, higher = more binding, comparable within an allelic series) | 13.3 upbm affinity estimate (log intensity, higher = more binding, comparable within an allelic series) | 11.9 upbm affinity estimate (log intensity, higher = more binding, comparable within an allelic series) | 11.5 upbm affinity estimate (log intensity, higher = more binding, comparable within an allelic series) | 13.9 upbm affinity estimate (log intensity, higher = more binding, comparable within an allelic series) | 13.9 upbm affinity estimate (log intensity, higher = more binding, comparable within an allelic series) | 13.2 upbm affinity estimate (log intensity, higher = more binding, comparable within an allelic series) | – | 12.8 upbm affinity estimate (log intensity, higher = more binding, comparable within an allelic series) | 11.4 upbm affinity estimate (log intensity, higher = more binding, comparable within an allelic series) | 13.5 upbm affinity estimate (log intensity, higher = more binding, comparable within an allelic series) | 13.4 upbm affinity estimate (log intensity, higher = more binding, comparable within an allelic series) | –
5 | CCCTACGG | 8.13 upbm affinity estimate (log intensity, higher = more binding, comparable within an allelic series) | 9.76 upbm affinity estimate (log intensity, higher = more binding, comparable within an allelic series) | – | – | – | – | – | – | – | – | 9.86 upbm affinity estimate (log intensity, higher = more binding, comparable within an allelic series) | – | – | – | – | 9.84 upbm affinity estimate (log intensity, higher = more binding, comparable within an allelic series) | – | – | –
6 | ACAATTAA | 11.7 upbm affinity estimate (log intensity, higher = more binding, comparable within an allelic series) | 10.5 upbm affinity estimate (log intensity, higher = more binding, comparable within an allelic series) | 11.6 upbm affinity estimate (log intensity, higher = more binding, comparable within an allelic series) | 13.7 upbm affinity estimate (log intensity, higher = more binding, comparable within an allelic series) | 11.2 upbm affinity estimate (log intensity, higher = more binding, comparable within an allelic series) | 10.1 upbm affinity estimate (log intensity, higher = more binding, comparable within an allelic series) | 12.9 upbm affinity estimate (log intensity, higher = more binding, comparable within an allelic series) | 12.6 upbm affinity estimate (log intensity, higher = more binding, comparable within an allelic series) | 11.4 upbm affinity estimate (log intensity, higher = more binding, comparable within an allelic series) | 11.1 upbm affinity estimate (log intensity, higher = more binding, comparable within an allelic series) | 13.8 upbm affinity estimate (log intensity, higher = more binding, comparable within an allelic series) | 13.7 upbm affinity estimate (log intensity, higher = more binding, comparable within an allelic series) | 12.5 upbm affinity estimate (log intensity, higher = more binding, comparable within an allelic series) | 8.88 upbm affinity estimate (log intensity, higher = more binding, comparable within an allelic series) | 12 upbm affinity estimate (log intensity, higher = more binding, comparable within an allelic series) | 11.5 upbm affinity estimate (log intensity, higher = more binding, comparable within an allelic series) | 13.3 upbm affinity estimate (log intensity, higher = more binding, comparable within an allelic series) | 12.3 upbm affinity estimate (log intensity, higher = more binding, comparable within an allelic series) | 11.9 upbm affinity estimate (log intensity, higher = more binding, comparable within an allelic series)
7 | AATTAATC | 11.8 upbm affinity estimate (log intensity, higher = more binding, comparable within an allelic series) | 10.6 upbm affinity estimate (log intensity, higher = more binding, comparable within an allelic series) | 11.3 upbm affinity estimate (log intensity, higher = more binding, comparable within an allelic series) | 13.9 upbm affinity estimate (log intensity, higher = more binding, comparable within an allelic series) | 11.3 upbm affinity estimate (log intensity, higher = more binding, comparable within an allelic series) | 10 upbm affinity estimate (log intensity, higher = more binding, comparable within an allelic series) | 13.2 upbm affinity estimate (log intensity, higher = more binding, comparable within an allelic series) | 12.6 upbm affinity estimate (log intensity, higher = more binding, comparable within an allelic series) | 11.9 upbm affinity estimate (log intensity, higher = more binding, comparable within an allelic series) | 11.6 upbm affinity estimate (log intensity, higher = more binding, comparable within an allelic series) | 13.9 upbm affinity estimate (log intensity, higher = more binding, comparable within an allelic series) | 13.3 upbm affinity estimate (log intensity, higher = more binding, comparable within an allelic series) | – | 8.73 upbm affinity estimate (log intensity, higher = more binding, comparable within an allelic series) | 12.3 upbm affinity estimate (log intensity, higher = more binding, comparable within an allelic series) | 11.3 upbm affinity estimate (log intensity, higher = more binding, comparable within an allelic series) | 13.3 upbm affinity estimate (log intensity, higher = more binding, comparable within an allelic series) | – | 11.6 upbm affinity estimate (log intensity, higher = more binding, comparable within an allelic series)
8 | ATCAATTA | 12.3 upbm affinity estimate (log intensity, higher = more binding, comparable within an allelic series) | 10.7 upbm affinity estimate (log intensity, higher = more binding, comparable within an allelic series) | 11.7 upbm affinity estimate (log intensity, higher = more binding, comparable within an allelic series) | 14.2 upbm affinity estimate (log intensity, higher = more binding, comparable within an allelic series) | 11.4 upbm affinity estimate (log intensity, higher = more binding, comparable within an allelic series) | 10.1 upbm affinity estimate (log intensity, higher = more binding, comparable within an allelic series) | 13.7 upbm affinity estimate (log intensity, higher = more binding, comparable within an allelic series) | 13.3 upbm affinity estimate (log intensity, higher = more binding, comparable within an allelic series) | 12 upbm affinity estimate (log intensity, higher = more binding, comparable within an allelic series) | 11.8 upbm affinity estimate (log intensity, higher = more binding, comparable within an allelic series) | 14.1 upbm affinity estimate (log intensity, higher = more binding, comparable within an allelic series) | 14 upbm affinity estimate (log intensity, higher = more binding, comparable within an allelic series) | 12.9 upbm affinity estimate (log intensity, higher = more binding, comparable within an allelic series) | 8.98 upbm affinity estimate (log intensity, higher = more binding, comparable within an allelic series) | 12.8 upbm affinity estimate (log intensity, higher = more binding, comparable within an allelic series) | 11.9 upbm affinity estimate (log intensity, higher = more binding, comparable within an allelic series) | 13.6 upbm affinity estimate (log intensity, higher = more binding, comparable within an allelic series) | 13.1 upbm affinity estimate (log intensity, higher = more binding, comparable within an allelic series) | 12.1 upbm affinity estimate (log intensity, higher = more binding, comparable within an allelic series)
9 | ATAATTAG | 12.4 upbm affinity estimate (log intensity, higher = more binding, comparable within an allelic series) | 10.9 upbm affinity estimate (log intensity, higher = more binding, comparable within an allelic series) | 11.8 upbm affinity estimate (log intensity, higher = more binding, comparable within an allelic series) | 14.4 upbm affinity estimate (log intensity, higher = more binding, comparable within an allelic series) | 11.9 upbm affinity estimate (log intensity, higher = more binding, comparable within an allelic series) | 10.1 upbm affinity estimate (log intensity, higher = more binding, comparable within an allelic series) | 14.2 upbm affinity estimate (log intensity, higher = more binding, comparable within an allelic series) | 13.9 upbm affinity estimate (log intensity, higher = more binding, comparable within an allelic series) | 12.3 upbm affinity estimate (log intensity, higher = more binding, comparable within an allelic series) | 11.9 upbm affinity estimate (log intensity, higher = more binding, comparable within an allelic series) | 14.2 upbm affinity estimate (log intensity, higher = more binding, comparable within an allelic series) | 14.1 upbm affinity estimate (log intensity, higher = more binding, comparable within an allelic series) | 13.9 upbm affinity estimate (log intensity, higher = more binding, comparable within an allelic series) | 9.08 upbm affinity estimate (log intensity, higher = more binding, comparable within an allelic series) | 12.9 upbm affinity estimate (log intensity, higher = more binding, comparable within an allelic series) | 12.3 upbm affinity estimate (log intensity, higher = more binding, comparable within an allelic series) | 13.7 upbm affinity estimate (log intensity, higher = more binding, comparable within an allelic series) | 13.9 upbm affinity estimate (log intensity, higher = more binding, comparable within an allelic series) | 12.2 upbm affinity estimate (log intensity, higher = more binding, comparable within an allelic series)
